In all, about 1,900 compounds went through this assay and about 50 (3%) showed an effect of 50% or more. The sample holds strong results, similar compounds and a random draw of the others, so the mix is not that of the screen.
What follows are compounds tested against p38/MK2 protein–protein interaction (VF-p38α / GST-MK2) (Homo sapiens, UniProt Q16539) (assay: primary screen, percent of control activity; higher = less effect of the substance).
Sequence of p38/MK2 protein–protein interaction (VF-p38α / GST-MK2) (Q16539 2-360 limits assumed): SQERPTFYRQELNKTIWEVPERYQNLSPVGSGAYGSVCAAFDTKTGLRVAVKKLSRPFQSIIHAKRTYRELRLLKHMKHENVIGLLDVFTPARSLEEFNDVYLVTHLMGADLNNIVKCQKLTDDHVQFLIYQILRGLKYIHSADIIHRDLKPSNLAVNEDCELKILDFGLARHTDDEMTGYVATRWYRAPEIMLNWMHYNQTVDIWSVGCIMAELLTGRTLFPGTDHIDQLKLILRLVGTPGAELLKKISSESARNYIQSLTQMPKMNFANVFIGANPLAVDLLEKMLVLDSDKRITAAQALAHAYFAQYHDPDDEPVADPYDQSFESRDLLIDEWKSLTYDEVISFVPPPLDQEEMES
Parameters: species or system HEK293T cell lysate transfected with VF-p38α and GST-MK2; unclear (methods say 'quintuplet replicates')
Outline: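 Lysate of HEK293T cells transfected with Flag-tagged p38α and GST-MK2, complex detected by TR-FRET with anti-Flag-Tb and anti-GST-d2 antibodies. Five replicates per compound. Signal normalised to percent of DMSO control.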
With `O=C(NNc1ccccc1)c1ccncc1` the Pct of control was 97.3%.
Work on `O=P1(NCCCl)OCCCN1CCCl` (centres unmarked) yielded a Pct of control of 91.1%.
`CC1(COc2ccc3c(c2)ncn3-c2ccc3cccc(N4CCC(N)CC4)c3n2)COC1` gave a Pct of control of 47.3%.
Compound `O=C1c2c(O)cc(O)cc2O[C@H](c2cc(O)c(O)c(O)c2)[C@H]1O` has a Pct of control of 71.3%.
Compound `Cc1cc(NC(=O)Nc2ccc(N(C)C)cc2)c2cc(F)cc(F)c2n1` has a Pct of control of 89.3%.
In the case of `O=c1c(O)c(-c2ccc(O)cc2)oc2cc(O)cc(O)c12`, the Pct of control is reported as 75.1%.
In the case of `O=C(CCCCCCC(=O)Nc1ccccc1)NO`, the Pct of control is reported as 102%.
`CCc1ccc(CCOc2ccc(CC3SC(=O)NC3=O)cc2)nc1` (centres unmarked) was tested, and the Pct of control was 97.3%.
In the case of `O=C(c1cncc(Br)c1)N1CCC(N2CCCC2)CC1`, the Pct of control is reported as 85.2%.
Compound `Cl.c1ccc2c(CC3=NCCN3)cccc2c1` has a Pct of control of 94.8%.
`CN(C)CCOC(C)(c1ccccc1)c1ccccn1.O=C(O)CCC(=O)O` (centres unmarked) was tested, and the Pct of control was 101%.
`N#CC(=Cc1ccc(O)c(O)c1)C(=O)NCc1ccccc1` gave a Pct of control of 95.3%.
Compound `CCc1oc2ccccc2c1C(=O)c1cc(Br)c(O)c(Br)c1` has a Pct of control of 103%.
`O=C1Nc2ccc(I)cc2C1=Cc1cc(Br)c(O)c(Br)c1` gave a Pct of control of 43.6%.
`CS(=O)(=O)Nc1ccc([N+](=O)[O-])cc1Oc1ccccc1` gave a Pct of control of 95.3%.
Work on `CN(c1ncccc1CNc1nc(Nc2ccc3c(c2)CC(=O)N3)ncc1C(F)(F)F)S(C)(=O)=O` yielded a Pct of control of 106%.
Work on `Cc1cccc(N(C)C(=S)Oc2ccc3ccccc3c2)c1` yielded a Pct of control of 101%.
`Cc1cc(C(=O)CN2CCCC2)c(C)n1-c1ccc(F)cc1` was tested, and the Pct of control was 88.5%.
In the case of `O=C(O)c1ccc(N2C(=O)C(=Cc3ccc(-c4ccc([N+](=O)[O-])cc4)o3)C=C2c2ccccc2)cc1`, the Pct of control is reported as 24.8%.
`COC1CCN(C(=O)c2cc(Cc3n[nH]c(=O)c4ccccc34)ccc2F)CC1` showed a Pct of control of 95.8%.
